Legend:
Conditions in all cases: concentration: 1 μM, replicates: in singlicate; n = 1
[1] = system: PRKCI
[2] = system: PRKCQ
[3] = system: PRKD1
[4] = system: PRKD2
[5] = system: PRKD3
[6] = system: PRKG1
[7] = system: PRKG2
[8] = system: T1, PRKR
T1 construct: gene EIF2AK2

[9] = system: PRKX
[10] = system: PRP4
[11] = system: T2, PYK2
T2 construct: gene PTK2B

[12] = system: QSK
[13] = system: RAF1
[14] = system: RET
[15] = system: RIOK1
[16] = system: RIOK2
[17] = system: RIOK3
[18] = system: RIPK1
[19] = system: RIPK2
[20] = system: RIPK4
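Further: KINOMEscan kinase panel screen.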

Structure (SMILES)	%Inh [1] [%]	%Inh [2] [%]	%Inh [3] [%]	%Inh [4] [%]	%Inh [5] [%]	%Inh [6] [%]	%Inh [7] [%]	%Inh [8] [%]	%Inh [9] [%]	%Inh [10] [%]	%Inh [11] [%]	%Inh [12] [%]	%Inh [13] [%]	%Inh [14] [%]	%Inh [15] [%]	%Inh [16] [%]	%Inh [17] [%]	%Inh [18] [%]	%Inh [19] [%]	%Inh [20] [%]
COc1ccc(CNC(=O)NC2CCN(c3ccnc(Nc4ccc(OC)cc4)n3)C2)cc1 (stereo not drawn) [GSK1379727]	12	0	0	8	0	0	0	0	11	23	1	0	12	15	8	0	18	50	0	0
CCc1nc(-c2cccc(C)c2)c(-c2ccnc(NCc3ccccc3)c2)s1	0	31	0	13	0	0	0	0	0	6	9	0	24	4	10	0	22	0	26	0
c1ccc(-c2cc(-c3c[nH]nc3-c3ccccn3)ccn2)cc1 [GW576604]	23	0	67	49	50	0	0	3	0	22	0	0	4	16	37	1	25	0	94.6	0
CCc1ccnc(/C=C/c2n[nH]c3cc(Sc4ccccc4C(=O)NC)ccc23)c1	1	0	0	15	0	0	0	0	29	0	0	0	0	83	0	0	0	0	43	0
Cc1ccc(C(=O)NCC(N)=O)cc1-n1c(C)cc(OCc2ccc(F)cc2F)c(Br)c1=O	36	26	23	0	15	0	12	0	22	0	15	0	37	5	1	0	0	13	0	0
COc1cc(Nc2nccc(N3CCC(NC(=O)c4cccc(NC(C)=O)c4)C3)n2)cc(OC)c1OC (stereo not drawn) [GSK1379754]	0	24	0	0	0	15	0	0	27	20	14	0	0	29	82	5	61	0	0	28
NS(=O)(=O)c1cccc(-c2ccc3nccc(-c4cccc(S(N)(=O)=O)c4)c3c2)c1 [GW867253]	0	0	0	0	0	28	0	4	0	0	12	13	0	0	0	0	0	0	3	0
CNc1ncnc2[nH]ncc12 [SKF-18355]	0	0	0	0	0	0	0	0	0	0	0	5	23	0	0	0	0	0	0	22
O=C1NC(=O)C(N2CCc3ccccc32)=C1c1cccc(Cl)c1 [SB-408010]	1	29	4	6	3	0	0	0	0	8	12	0	0	4	5	0	30	0	0	0
